Results from PubChem BioAssay (NCI).
This is part of a sample that, as a whole, favours compounds with a hit. Of some 83,000 tested, about 20% had one in any assay.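 Testing used 96-well plates and a 48-hour single-concentration exposure. Example: -40 means 40% of the starting cells died.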 A number with no mark means an inactive call. Calls of active or inactive are those of the source. The calls were made as follows: active = growth percent below 10; inactive = the rest.

Assays:
Test in all cases: NCI-60 one-dose screen, 48 h (100 = growth as untreated, 0 = no growth, -100 = all killed)
SK-MEL-2 melanoma = conditions: 10 µM unless noted
EKVX NSCLC = conditions: 10 µM unless noted
SN12C renal = conditions: 10 µM unless noted
UO-31 renal = conditions: 10 µM unless noted
TK-10 renal = conditions: 10 µM unless noted
ACHN renal = conditions: 10 µM unless noted
CAKI-1 renal = conditions: 10 µM
CCRF-CEM leukemia = conditions: 10 µM unless noted
MOLT-4 leukemia = conditions: 10 µM unless noted
SR leukemia = conditions: 10 µM unless noted
RPMI-8226 leukemia = conditions: 10 µM unless noted
OVCAR-8 ovarian = conditions: 10 µM unless noted
OVCAR-5 ovarian = conditions: 10 µM unless noted
SK-OV-3 ovarian = conditions: 10 µM unless noted
IGROV1 ovarian = conditions: 10 µM unless noted
OVCAR-3 ovarian = conditions: 10 µM unless noted
HS 578T breast = conditions: 10 µM unless noted
NCI/ADR-RES ovarian = conditions: 10 µM unless noted
OVCAR-4 ovarian = conditions: 10 µM unless noted

SMILES | growth (SK-MEL-2 melanoma) | growth (EKVX NSCLC) | growth (SN12C renal) | growth (UO-31 renal) | growth (TK-10 renal) | growth (ACHN renal) | growth (CAKI-1 renal) | growth (CCRF-CEM leukemia) | growth (MOLT-4 leukemia) | growth (SR leukemia) | growth (RPMI-8226 leukemia) | growth (OVCAR-8 ovarian) [%] | growth (OVCAR-5 ovarian) | growth (SK-OV-3 ovarian) | growth (IGROV1 ovarian) | growth (OVCAR-3 ovarian) | growth (HS 578T breast) | growth (NCI/ADR-RES ovarian) | growth (OVCAR-4 ovarian)
CCNC(=O)Oc1ccc(/C(=C(/C)c2ccccc2)c2ccc(OCCN3CCCC3)cc2)cc1 | 93.3% | 77.3% | 78.2% | 61% | 102% | 86% | 79.9% | 64% | 51.7% | 32.3% | 33% | 89.5 | 82.3% | 95.8% | 80.5% | 76.6% | 78.4% | 76.3% | 
CC1=C2C(=C[C@@](C)(COS(N)(=O)=O)[C@@H]2O)C(=O)[C@](C)(O)C12CC2 | 41.2% | 94.9% | 81.2% | 54.6% | 95.9% | 47.4% | 85.8% | 98.2% | 97.3% | 102% |  | 74.3 | 41.4% | 53.9% | 60.7% | 62.6% | 104% | 63.5% | 80.8%
Cc1cc(Cl)cc(NS(=O)(=O)c2ccc(-c3cnc(C4CC4)o3)cc2)c1 | 78.1% | 39.4% | 39.6% | 43.8% | 83.5% | 46.1% | 37.1% | 18.6% | 25.9% | 27.1% |  | 38.7 | 43.6% | 72.8% | 33.2% | -24.3% (active) | 35.6% | 10.1% | 66.2%
CNC(=O)c1c(NC(=O)c2ccc(F)cc2F)sc2c1CCC(=O)C2 | -4.48% (active) | 14.5% | 17.5% | -94% (active) | 38.7% | 1.41% (active) | -3.18% (active) | 4.01% (active) | 2.03% (active) | 1.58% (active) | -12.3% (active) | 13.9 | 0.937% (active) | -4.66% (active) |  | 0.976% (active) | 24.5% | 5.72% (active) | -40.6% (active)
COc1ccc(/C=C/C(=O)c2nnn(-c3ccc(C(=O)O)cc3)c2C)cc1OC | 101% | 93.9% | 92.2% | 79.3% | 113% | 91.4% | 95.9% | 87.7% | 97.7% | 95.4% | 99.4% | 102 | 97.8% | 112% |  | 117% | 102% | 106% | 107%
CCNC(=O)Oc1ccc(/C(=C(/C)c2ccc(Cl)cc2)c2ccc(OCCN(C)C)cc2)cc1 | 98% | 72.1% | 77.8% | 61.7% | 92% | 91.4% | 73.4% | 66.7% | 50.4% | 42.4% | 19.3% | 87.9 | 84.9% | 94.2% |  |  | 80.8% | 74.9% | 71.6%
CC(=O)c1ccc(NC(=O)COc2ccc(C3SCC(=O)N3c3ccc(Br)cc3)cc2)cc1 (stereo not given) | 96.2% | 94.4% | 95.1% | 84.2% | 103% | 97.6% | 89.2% | 89.9% | 96.8% | 77% | 89.6% |  | 102% | 105% | 89.7% | 121% | 100% | 92.6% | 103%
C/C(=N/Nc1nc(N/N=C(/C)c2ccc([N+](=O)[O-])cc2)nc(N2CCOCC2)n1)c1ccc([N+](=O)[O-])cc1 | 96.4% | 68.1% | 73.7% | 80.8% | 127% | 66.1% | 77.9% | 61.6% | 78.9% | 113% | 64.7% | 63.6 | 95.5% | 113% | 93.8% |  | 78.7% | 68.7% | 77.6%
Brc1cccc(/C=N/Nc2nc(N/N=C/c3cccc(Br)c3)nc(N3CCOCC3)n2)c1 | 2.64% (active) | 49% | 44.2% | 25.5% | 66.8% | 26.3% | 15.4% | 21% | 10.2% | 7.93% (active) | 34.2% | 37.4 | 72.4% | 92.9% |  |  | 66.2% | 41.8% | 54.2%
CN(C)CCn1c2ccc(N)cc2c2nc3ccccc3nc21 | 54.6% | 40.6% | 25.6% | 23% | 60.2% | 13.9% | 28.6% | 29.5% | 8.1% (active) | 33.3% | 24.6% |  | 41% | 37.4% | 23.2% | 37% | 76.2% | 28.1% | 53.5%
CC(C)SC1=NC(=C(C(=N1)NC2=ClC=CC=C2)C#N)C3=CC=CC=C3 | 125% | 84% | 36.7% | 24.7% | 112% | 23.4% | 64.5% | 63.4% | 83.3% | 69.3% | 88.2% |  | 80.3% | 88.5% | -5.3% (active) |  | 65.4% | 52.7% | -4.9% (active)
O=C(Nc1ccccc1)Nc1nc2ccc([N+](=O)[O-])cc2s1 | -10.8% (active) | 8.64% (active) | 2.88% (active) | 8.95% (active) | 5.92% (active) | 3.7% (active) | 3.46% (active) | 14.7% | 11.6% | 2.29% (active) |  | 12.1 | 12.1% | -7.62% (active) | 19.7% | 4.1% (active) | 5.92% (active) | 2.34% (active) | -4.54% (active)
COc1cc(CNC(=O)Cc2ccccc2[N+](=O)[O-])ccc1OCC(=O)NO | 104% | 100% | 99.5% | 83.1% | 122% | 103% | 90.4% | 102% | 107% | 97.4% | 118% |  | 104% | 107% | 108% | 126% | 108% | 106% | 116%
O=S(=O)(Nc1cc(Cl)c(F)c(Cl)c1)c1ccc(-c2cnc(C3CC3)o2)cc1 | 51.9% | 47.6% | 48.7% | 56.8% | 72.5% | 49.4% | 12% | 20.7% | 38% | 36% |  | 44.5 | 48.4% | 72.8% | 43.5% | 15.4% | 30.5% | 26.8% | 58.3%
COc1ccc(/C=C/C(=O)c2nnn(-c3ccc(Br)cc3)c2C)cc1OC | 88.6% | 62.3% | 80.2% | 66.7% | 95.4% | 86% | 83.4% | 66.4% | 78.4% | 52.6% | 10.5% | 82.7 | 94.1% | 90.3% |  | 52.9% | 92.5% | 59.3% | 71.6%
CCCCCCNC(=O)Oc1ccc(/C(=C(/C)c2ccc(OC)cc2)c2ccc(OCCN3CCCC3)cc2)cc1 | 93.4% | 79.5% | 82.3% | 38.7% | 116% | 84.3% | 87% | 62.4% | 30.4% | 5.51% (active) | 16.8% | 86.6 | 81.5% | 97.9% |  | 89.8% | 83.7% | 77% | 84.8%
